Many of the other results were omitted from the sample, so hits are more common in it than they were.
HIV RNase H inh-1: inhibitors of HIV-1 reverse transcriptase RNase H | RT-RNase H RNA/DNA duplex cleavage, fluorescence | inhibition, % at 10 µM | 65,000 tested, 1.9% active; in the data active = inhibition above about 50%
HIV RNase H inh-2: confirmation of HIV-1 reverse transcriptase RNase H inhibitors. shares compounds with HIV RNase H inh-1. Recombinant RT RNase H, fluorescent RNA/DNA duplex cleavage. inhibition, % at 10 µM. 1,000 tested, 39% active. AID 651; in the data active = inhibition above about 48%; inconclusive = no clear call, values can overlap the other calls
Numbers without * were called inactive; ? = inconclusive.

SMILES | HIV RNase H inh-1 | others
Cc1csc2nc(CNC(=O)C3CC=CCC3C(=O)O)cn12 (centres undefined) | -7.0
CC(C)(C)c1csc(NC(=O)Cn2c(=O)oc3ccccc32)n1 | 87.6* | HIV RNase H inh-2=21.2
Cc1cc(S(=O)(=O)Nc2cccc(O)c2)c(C)s1 | -14.6
Cc1ccc2c(c1)NC(=O)C(N1CCOCC1)(C(F)(F)F)O2 (centres undefined) | -9.7
Cc1cc(C)c(C#N)c(SCC(=O)OC2CCCCC2)n1 | -43.7
OC1(c2ccccc2F)CCN(Cc2nnnn2CCc2ccccc2)CC1 | -4.6
Cn1c(=O)n(CC(=O)OCc2ccccc2)c(=O)c2c1nc1n2CCCN1C1CCCCC1 | -11.9
CCN(CC)C(=O)c1sc(NC(=O)c2ccoc2C)c(C(=O)OC)c1C | 14.8
Cc1cc(C)n(C(=O)C23CC4CC(CC(C4)C2)C3)n1 | -18.6
CCN(CC(=O)NCc1ccccn1)S(=O)(=O)c1ccc(Cl)cc1 | 35.8
Cc1cccc2nc(C(F)(F)F)nc(=O)n12 | 1.0
O=C1C2CCCN2C(c2ccc(Cl)cc2)N1c1nccs1 (centres undefined) | -5.7
CSC1=C(C#N)C(c2ccc(C(C)C)cc2)CC(=O)N1 (centres undefined) | -12.7
Cc1ccc(-c2nnn(CC(=O)Nc3cccc4c3CCCC4)n2)o1 | 70.7* | HIV RNase H inh-2=6.6
COc1ccc(OC)c2sc(N3CCN(c4ccccc4)CC3)nc12 | 75.1* | HIV RNase H inh-2=42.8
Cc1noc(C)c1COC(=O)CCCc1c[nH]c2ccccc12 | -17.8
CCSc1nc2cc(C(=O)OC)ccc2c(=O)n1CC | -30.7
Cn1c(N)c(C(=O)NCc2ccccc2)sc1=S | -5.9
Nc1c(S(=O)(=O)c2cccc(Cl)c2)c2nc3ccccc3nc2n1/N=C/c1ccc(O)c(O)c1 | 92.3* | HIV RNase H inh-2=57.7*
CCc1c(C#N)c(SCc2c(C)noc2C)nc2c1C(=O)CC(C)(C)C2 | -21.5
COC(=O)c1ccccc1NC(=O)c1sc(=S)n(C)c1N | 86.7* | HIV RNase H inh-2=73.6*
COC(=O)c1oc2ccc(Cl)cc2c1NC(C)=O | -9.2
CC(=O)c1cc2c(cc1NS(=O)(=O)c1ccc(C)cc1)OCCO2 | -52.6
COc1ccc(-c2ccc(SCC(=O)N3CCOCC3)nn2)cc1OC | -0.1
Cc1cc(C(=O)CN2C(=O)NC(Cc3c[nH]c4ccccc34)C2=O)c(C)n1C (centres undefined) | -2.1
SMILES | HIV RNase H inh-1 | others
Cc1ccnc(NC(=O)CCC(=O)N(CC(=O)NC2CCCCC2)Cc2ccc3c(c2)OCO3)c1 | 1.6
CC(C)OCCCNC(=O)Cn1nc(-c2ccccc2)ccc1=O | -7.4
CCOC(=O)c1cncc(NC(=O)c2ccccc2)c1 | -18.0
CC(C)(C)c1ccc(C(=O)Nc2nonc2-c2nc3ccccc3[nH]2)cc1 | 60.0* | HIV RNase H inh-2=?
Cc1ccc(N2C(=O)CC(N(O)C3CC(=O)N(c4ccc(C)cc4)C3=O)C2=O)cc1 (centres undefined) | -23.0
COC(=O)c1ccccc1NC(=O)c1sc(N)nc1C | -40.1
COc1c(F)c(F)c(C(=O)Nc2ccc(NC(=O)c3ccco3)cc2)c(F)c1F | 7.0
NC(=O)c1cc(S(=O)(=O)NC2CCCCC2)co1 | -23.2
CC1=CS/C(=C(/C#N)C(=O)N2CCCCC2)N1c1ccccc1 | -5.9
Cc1ccc(/C=c2\sc3nc(-c4cccs4)nn3c2=O)o1 | 44.7
CCOc1ccc(-c2nnc(N(CC)C(=O)C3CCC3)s2)cc1 | 66.3* | HIV RNase H inh-2=0.9
O=C1C(Cl)=C(N2CCN(Cc3ccccc3)CC2)C(=O)N1c1ccccc1 | 85.2* | HIV RNase H inh-2=-2.8
Cc1sc2nc(SCC(=O)N3CCOCC3)[nH]c(=O)c2c1C | -4.0
Cc1ccc2cc3cc(C(=O)NCc4ccc5c(c4)OCO5)oc3nc2c1 | 33.4
Cc1cc(OCC(=O)c2ccc(F)cc2)ccc1N1C(=O)CCC1=O | -17.1
COc1ccccc1-n1c(CNc2c(C)cccc2C)nnc1SCC(=O)N1CCOCC1 | 0.4
N#Cc1c(N)sc2c1CCCCCC2 | -43.4
CN1CCc2c(sc3c2C(=O)NC(c2ccco2)N3)C1 (centres undefined) | 0.2
CC1CCN(C(=O)CSc2ccc3nnc(-c4ccccc4)n3n2)CC1 | -8.4
Cc1nc(N2CCN(c3ccccc3)CC2)nc2c1C(=O)CC(C)C2 (centres undefined) | -8.1
O=C1C(Cl)=C(N2CCOCC2)C(=O)N1CCc1ccccc1 | -12.7
N#Cc1c(NC(=O)c2ccc(Cn3cc(Br)cn3)o2)sc2c1CCCCCC2 | 88.5* | HIV RNase H inh-2=61.5*
COc1cccc(-c2ccc(-c3noc(-c4ccccc4F)n3)c(OC)n2)c1 | 3.3
CCC(c1nnnn1Cc1ccccc1)N(Cc1ccco1)Cc1cc2cc(OC)ccc2[nH]c1=O (centres undefined) | -9.6
C=CCn1c(Cc2cccs2)nnc1SCC(=O)Nc1cccc(OC)c1 | 72.9* | HIV RNase H inh-2=42.3
CC1SC(c2cccc(Cl)c2)NC1=O (centres undefined) | 59.9* | HIV RNase H inh-2=13.7
Cc1ccccc1Cn1c(=N)n(CC(=O)c2ccco2)c2ccccc21 | 9.8
